In PubChem BioAssay (NCI):
Compounds without any hit were thinned out: in the full panel of roughly 83,000, 20% have a hit.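 96-well plates, one dose, 48 hours. Percent growth reported; active if below 10.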 Values without a mark were called inactive. The source made the active and inactive calls.

Key:
Assay in all cases: NCI-60 one-dose screen, 48 h (100 = growth as untreated, 0 = no growth, -100 = all killed)
Conditions in all cases: 10 µM unless noted
RPMI-8226 leukemia = tested on: RPMI-8226 leukemia
OVCAR-8 ovarian = tested on: OVCAR-8 ovarian
OVCAR-5 ovarian = tested on: OVCAR-5 ovarian
OVCAR-4 ovarian = tested on: OVCAR-4 ovarian
SK-OV-3 ovarian = tested on: SK-OV-3 ovarian
IGROV1 ovarian = tested on: IGROV1 ovarian
OVCAR-3 ovarian = tested on: OVCAR-3 ovarian
HS 578T breast = tested on: HS 578T breast
NCI/ADR-RES ovarian = tested on: NCI/ADR-RES ovarian
T-47D breast = tested on: T-47D breast

SMILES	growth (RPMI-8226 leukemia)	growth (OVCAR-8 ovarian)	growth (OVCAR-5 ovarian)	growth (OVCAR-4 ovarian)	growth (SK-OV-3 ovarian)	growth (IGROV1 ovarian)	growth (OVCAR-3 ovarian)	growth (HS 578T breast)	growth (NCI/ADR-RES ovarian)	growth (T-47D breast)
COc1c(B(O)O)cccc1-c1nc2ccc3[nH]ncc3c2c2c1C1CCC2C1 (stereo not given)	39.7%	59.9%	113%	115%	39.8%	76.1%	59%	40.8%	78.8%	101%
COc1ccc(/C=C/C(=O)c2ccc3cc(OC)c(OC)cc3c2)cc1OC	4.57% (active)	11.4%	29.6%	25.5%	63.3%	53.8%	15.5%	77.2%	11.5%	47.5%
CC(C)(C)c1ccc(C2CC(=O)C3=C(C2)Nc2ccccc2N(C(=O)c2ccccc2Cl)C3c2ccc(F)cc2)cc1 (stereo not given)	14.1%	-12% (active)	38.9%	-68.3% (active)	62.5%	-26.7% (active)	-28.5% (active)	81.5%	24.3%	9.46% (active)
O=C(Nc1ccc(C23CC4CC(CC(c5ccccc5)(C4)C2)C3)cc1)c1cccs1	41.1%	57.5%	100%	58%	99.3%	92.8%	71.1%	92.7%	58%	49.2%
O=c1oc2ccc(Cl)cc2c(=O)n1-c1ccc(Cl)cc1F	-28.5% (active)	8.62% (active)	24.6%	11%	-2.36% (active)	14.3%	5.29% (active)	-5.3% (active)	6.2% (active)	-12% (active)
CCOC(=O)c1ccc(N=Cc2sc(=O)[nH]c2O)cc1	101%	92.1%	102%	100%	91.6%	87.1%	103%	88.1%	96.8%	92.3%
COc1cccc2cc(N(C)c3nc(C)nc4ccsc34)ccc12	12.5%	6.47% (active)	43.7%	35.5%	22.9%	15.5%	3.88% (active)	17.7%	-6.94% (active)	60%
COc1ccc(-c2nsc3c2NC(=O)CC3c2cccc(OC)c2)cc1 (stereo not given)	12.1%	45.9%	52.9%	39.9%	14.2%	45.5%	-18.6% (active)	28.5%	32.4%	35.2%
CC(=O)c1ccc(Cc2ccc(C(C)=O)s2)s1	95.2%	107%	100%	96.5%	109%	96.1%	100%	109%	106%	96.7%
CCOC(=O)c1c(C=O)nc2ccccc2c1/C=C/c1ccc(Cl)cc1	85.7%	104%	101%	85.6%	95.1%	80.9%	98.6%	90.6%	103%	86.2%
C1=CC2(C=C1)OC21CCC2(C=CC3(C2)OC3C2CCCCC2)CC1 (stereo not given)	103%	107%	104%	103%	109%	107%	110%	103%	98.4%	104%
COc1cccc(C2=NN3C(C2)c2ccccc2OC3c2ccc(/C=C3\SC(=O)NC3=O)cc2)c1 (stereo not given)	99.4%	94.8%	108%	103%	96.8%	100%	102%	96.4%	111%	100%
COC(=O)C1=Nc2ccc(F)cc2/C1=C/c1sc(=S)[nH]c1O	-9.01% (active)	13.3%	43.6%	58.2%	28.5%	14.4%	-1.67% (active)	23.1%	7.28% (active)	61.2%
Cc1c(C(=O)OCCO)cc(-c2ccc(Cl)cc2)n1-c1ccc(Cl)cc1Cl	84.9%	83.8%	84.1%	97.3%	72.7%	90.2%	91.9%	81.3%	77.1%	62%
O=c1oc2ccc(-c3ccc(F)cc3F)cc2c(=O)n1-c1cccc(C(F)(F)F)c1	-6.6% (active)	8.92% (active)	12.1%	19.2%	-9.56% (active)	20.5%	7.84% (active)	8.28% (active)	7.17% (active)	-13.7% (active)
O=C(Nc1ccc(N2CCNCC2)cn1)c1[nH]ncc1Nc1ncnc2sccc12	1.87% (active)	-33.5% (active)	67%	21.3%	70.4%	78.1%	33.2%	69.9%	91%	-4.16% (active)
Clc1ncccc1Nc1ccc2nnc(-c3ccncc3)n2n1	98.9%	99.3%	104%	91.3%	104%	82.3%	102%	102%	98.7%	86.6%
Cc1cccc(NC(=O)c2sc3nc4c(cc3c2N)CCCC4)c1C	7.76% (active)	23%	44.1%	65.3%	32.5%	40.7%	-10.1% (active)	25.1%	-15.8% (active)	36.3%
O=c1oc2ccc(Br)cc2c(=O)n1-c1ccc(Cl)cc1F	-25.5% (active)	9.88% (active)	23.5%	15.1%	1.82% (active)	15.7%	7.85% (active)	-5.24% (active)	8.34% (active)	-1.08% (active)
COc1ccc(Nc2cc(C)nc(NCc3ccccc3)n2)cc1	8.08% (active)	24.1%	62%	46.7%	92.5%	37.5%	6.99% (active)	60.5%	77.8%	63%

SMILES	growth (RPMI-8226 leukemia)	growth (OVCAR-8 ovarian)	growth (OVCAR-5 ovarian)	growth (OVCAR-4 ovarian)	growth (SK-OV-3 ovarian)	growth (IGROV1 ovarian)	growth (OVCAR-3 ovarian)	growth (HS 578T breast)	growth (NCI/ADR-RES ovarian)	growth (T-47D breast)
CC1=C(C(=O)OCC2CCN(C(=O)OC(C)(C)C)CC2)[C@H](c2cccc(C#N)c2)C2=C(CC(C)(C)CC2=O)N1	41.5%	46.9%	75.9%	61.7%	84%	47.8%	58.3%	61.7%	50.6%	69.8%
NC(CCl)=NCCC[C@H](N)C(=O)O	99.6%	99.5%	105%	93%	105%	116%	117%	99.3%	101%	98.2%
Cc1nn(-c2nc3ccccc3[nH]2)c2c1C(c1ccc(OCC(N)=O)cc1)CC(=O)N2 (stereo not given)	126%	107%	102%	108%	106%	109%	111%	95%	109%	90.8%
COc1ccc(-c2nc(-c3ccccc3)c(-c3ccccc3)[nH]2)cc1OC1CCCCC1	58.9%	86.7%	96.6%	74.2%	98.9%	102%	72.6%	91.2%	87.7%	82.6%
CCOC(=O)c1cc2c(n1Cc1cc(OC)cc(OC)c1)-c1oncc1CCC2	20.2%	19.5%	58.9%	37.7%	-0.349% (active)	-38.4% (active)	-35.7% (active)	21.5%	6.97% (active)	66.8%
CCOC(=O)C1=C(C)c2ccc(OC)c(OC)c2C1	85.3%	95.7%	102%	84.7%	103%	104%	117%	120%	101%	78%
COc1ccc(N)c(-c2cc3c(c4c2[nH]c2ccc(OC)cc24)CCCC3)c1	68.5%	87.4%	95.5%	93.3%	77.3%	71.1%	86.1%	85.9%	85.7%	62.7%
O=S(=O)(c1ccccc1)n1cc2c(c1-c1ccccc1)CCc1sc(Nc3ccccc3)nc1-2	67.7%	79.8%	94.4%	75.2%	99.7%	115%	72.5%	98.3%	76.8%	64.1%
CC(=O)SC1CC(=O)C=C2CCC3C4CCC(=O)OC4(C)CCC3C21C (stereo not given)	103%	98.9%	99.7%	122%	113%	147%	106%	114%	110%	122%
COc1c(B(O)O)cccc1-c1nc2ccc3n[nH]c(F)c3c2c2c1CCCC2	42.3%	72%	105%	96%	79%	80%	91%	43.9%	79.6%	106%
COc1ccc(-c2cn[nH]c2-c2cc(OC)c(OC)c(OC)c2)cc1OCc1ccccc1	8.45% (active)	40.1%	67.1%	50.1%	12.5%	44.8%	10.3%	6.1% (active)	-22.2% (active)	23.9%
O=c1[nH]nnc2c1ncn2C1OC(CO)C(O)C1O (stereo not given)	37.6%	95.9%	87.4%	35.9%	14.5%	32.7%	41.7%	103%	39.5%	77.1%
CCCCCCn1c(=N)n(CC(O)COc2cccc(C)c2)c2ccccc21 (stereo not given)	-24.8% (active)	-67.1% (active)	-7.84% (active)	-31.9% (active)	37.3%	-58.1% (active)	23.3%	-5.09% (active)	-2.54% (active)	52.6%
O=C(NC(=S)Nc1cccc(NC(=S)NC(=O)c2ccccc2)c1)c1ccccc1	80.9%	31.6%	116%	16.4%	44.1%	69.1%	65.1%	18.7%	60.1%	54.6%
O=S(=O)(c1ccc(NC(=S)NC23CC4CC(CC(C4)C2)C3)cc1)N1CCCCC1	-11.6% (active)	82.9%	94.4%	86.4%	106%	94.3%	5.73% (active)	88.8%	88.2%	90.5%
Nc1no[n+]([O-])c1-c1nnc2c(n1)-c1ccccc1C2=O	18.1%	65.7%	83.9%	-97.5% (active)	111%	82.6%	-20.2% (active)	89%	72.1%	61%
Nc1nc(N)c2c(n1)NC1(C=C(O)c3ccccc31)C1=C(N2)c2ccccc2C1=O (stereo not given)	107%	103%	116%	98.1%	121%	92.3%	113%	111%	107%	112%
Clc1ccc(Nc2scc3[n+]2CCC3)cc1	98.5%	103%	96.5%	88.9%	97.7%	104%	101%	100%	96.8%	89.7%
O=c1oc2ccc(Cl)cc2c(=O)n1-c1cc(C(F)(F)F)cc(C(F)(F)F)c1	-26% (active)	7.66% (active)	25.2%	18.1%	-10.6% (active)	16%	7.95% (active)	-15.1% (active)	5.39% (active)	-9.71% (active)
O=C(/C=C/c1cccc(Cl)c1)OCc1ccc2cc1OCC#C/C=C\C#CCO2	83.8%	98.2%	108%	95.6%	105%	92.2%	116%	101%	96.8%	84.8%
